Assay results as given in PubChem BioAssay AID1159580 (chemical genetic matrix, 2015).
Several values for one entry are separate records, joined by “and”; a condition that tells them apart may be missing. Equal entries are not always repeated. Screen size: about 5,500 compounds; about 2,000 (36%) were called active. Roughly 18% stayed inconclusive and do not appear here. No stated cut-off is given here; in the data, active means normalized growth mostly below about 0.91 (no sharp cut-off); inconclusive means no clear call, values can overlap the other calls; inactive means mostly above about 0.92. The list shows a part of the results.

Assay: chemical genetic growth profiling, strain panel (AID 1159580);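 further: tested at 20 µM; growth read once vehicle control cultures reached saturation at 30 °C; 1 = growth at the plate median or of vehicle wells; lower values mean less growth of the strain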
Conditions: S. cerevisiae deletion strains, growth OD

Measured: normalized growth

COc1cc(O)ccc1C(C)=O
inactive: locus YAL013W, strain DEP1, hits give low values 0.99 | locus YAL021C, strain ccr4, hits give low values 1.02 | locus YAL026C, strain drs2, hits give low values 1.02 | locus YAL030W, strain snc1, hits give low values 1.01 | locus YBL061C, strain skt5, hits give low values 1.02 | locus YBR009C, strain hhf1, hits give low values 1.02 | locus YBR021W, strain FUR4, hits give low values 1.05 | locus YBR023C, strain chs3, hits give low values 1.04 | locus YBR171W, strain sec66, hits give low values 1.01 | locus YBR229C, strain ROT2, hits give low values 0.958 | locus YBR231C, strain swc5, hits give low values 1 | locus YBR279W, strain paf1, hits give low values 1 | locus YCL011C, strain gbp2, hits give low values 1.03 | locus YCL016C, strain dcc1, hits give low values 1.03 | locus YCL029C, strain bik1, hits give low values 0.973 | locus YCL061C, strain MRC1, hits give low values 1.02 | locus YCL069W, strain vba3, hits give low values 1.01 | locus YCR088W, strain abp1, hits give low values 1.02 | locus YDL005C, strain med2, hits give low values 1.01 | locus YDL035C, strain GPR1, hits give low values 0.979 | locus YDL040C, strain nat1, hits give low values 1.01 | locus YDL074C, strain BRE1, hits give low values 1.03 | locus YDL101C, strain DUN1, hits give low values 0.974 | locus YDL134C, strain PPH21, hits give low values 0.977 | locus YDL185W, strain tfp1, hits give low values 0.97 | locus YDL192W, strain arf1, hits give low values 0.992 | locus YDR001C, strain nth1, hits give low values 1.02 | locus YDR069C, strain doa4, hits give low values 1.02 | locus YDR101C, strain arx1, hits give low values 1.03 | locus YDR137W, strain rgp1, hits give low values 1.05 | locus YDR150W, strain NUM1, hits give low values 0.981 | locus YDR159W, strain sac3, hits give low values 1.03 | locus YDR162C, strain NBP2, hits give low values 0.939 | locus YDR195W, strain ref2 1 | locus YDR297W, strain sur2, hits give low values 1.02 | locus YDR318W, strain mcm21, hits give low values 0.965 | locus YDR334W, strain swr1, hits give low values 1.02 | locus YDR335W, strain msn5, hits give low values 1.01 | locus YDR388W, hits give low values 0.949 | locus YDR392W, strain spt3, hits give low values 0.95 | locus YDR502C, strain sam2, hits give low values 1.02 | locus YEL003W, strain gim4, hits give low values 1.01 | locus YEL037C, strain rad23, hits give low values 1.02 | locus YEL061C, strain CIN8 (second series), hits give low values 1.02 | locus YEL061C, strain CIN8, hits give low values 0.982 | locus YER015W, strain faa2, hits give low values 1.03 | locus YER016W, strain bim1, hits give low values 1.02 | locus YER110C, hits give low values 0.979 | locus YER111C, strain swi4, hits give low values 1.02 | locus YER155C, strain BEM2 (second series), hits give low values 1.02 | locus YER155C, strain BEM2, hits give low values 0.989 | locus YER167W, strain BCK2, hits give low values 0.979 | locus YFR010W, strain ubp6, hits give low values 1.02 | locus YGL078C, strain dbp3, hits give low values 0.989 | locus YGL086W, strain mad1, hits give low values 1.02 | locus YGL167C, strain pmr1, hits give low values 1.02 | locus YGL173C, strain kem1, hits give low values 1.03 | locus YGL227W, strain vid30, hits give low values 1.02 | locus YGL240W, strain doc1, hits give low values 1.01 | locus YGL248W, strain PDE1, hits give low values 0.952 | locus YGL253W, strain hxk2, hits give low values 1.02 | locus YGR078C, strain PAC10, hits give low values 0.952 | locus YGR135W, strain pre9, hits give low values 0.962 | locus YGR229C, strain SMI1, hits give low values 1 | locus YGR252W, strain gcn5, hits give low values 0.961 | locus YHR013C, strain ard1, hits give low values 1.03 | locus YHR027C, strain rpn1, hits give low values 1.02 | locus YHR030C, strain SLT2, hits give low values 0.998 and 1.02 | locus YHR079C, strain IRE1 (second series), hits give low values 0.99 | locus YHR079C, strain IRE1, hits give low values 1.01 | locus YHR094C, strain hxt1, hits give low values 0.973 | locus YHR129C, strain ARP1, hits give low values 0.987 | locus YHR142W, strain chs7, hits give low values 1.04 | locus YHR200W, strain rpn10, hits give low values 0.982 | locus YIL066C, strain RNR3, hits give low values 0.985 | locus YIL073C, strain SPO22, hits give low values 0.955 | locus YIL125W, strain kgd1, hits give low values 0.981 | locus YIR030C, strain dcg1, hits give low values 0.987 | locus YJL092W, strain hpr5, hits give low values 1.02 | locus YJL095W, strain BCK1 (second series), hits give low values 1.02 | locus YJL095W, strain BCK1, hits give low values 0.942 and 1.02 | locus YJL115W, strain asf1, hits give low values 1.02 | locus YJL129C, strain trk1, hits give low values 1.04 | locus YJL134W, strain LCB3, hits give low values 0.989 | locus YJL154C, strain vps35, hits give low values 1.02 | locus YJL164C, strain tpk1, hits give low values 1.03 | locus YJL166W, strain qcr8, hits give low values 1.01 | locus YJL168C, strain set2, hits give low values 1.01 | locus YJL187C, strain SWE1 (second series), hits give low values 0.974 | locus YJL187C, strain SWE1, hits give low values 1.01
